Laboratory results from paper PMC4336329 (PLoS ONE, 2015).
Among all 310,000 compounds or so, about 2,200 (0.71%) showed an effect of 50% or more. The effect is printed as a negative number. The list comes from a sample in which strong results are over-represented; it also holds similar structures and randomly drawn compounds.

Molecular target: human ether-à-go-go-related gene (hERG) potassium channel (human, UniProt Q12809)
Experiment: primary screen, population patch clamp on CHO cells stably expressing hERG; higher = less effect of the substance
Protocol: Briefly, Chinese hamster ovary (CHO) cells stably expressing the hERG channel were dislodged from tissue culture flasks and dispensed into PPC plates. […] During the recording, background leak currents were estimated by a 100 ms step to -80 mV from an initial holding potential of -70 mV and subtracted from the subsequent current measurement. The campaign was conducted in two phases using slight differences in recording protocol. In the first phase, the initial voltage pulse used a 100 ms step to -30 mV from a holding potential of -70 mV, a 2 s conditioning step to +25 mV, and a 2 s test step to -30 mV. During the second phase of the screen, the potential during the conditioning step was raised to +45 mV. In both phases of the campaign, a secondary voltage pulse was applied using the same parameters as the second phase initial pulse. The initial and secondary pulses were applied in the absence of compound, and upon application of 1 μM and 10 μM test concentrations. Small molecule effects on hERG current density were quantified by […].

Chain of human ether-à-go-go-related gene (hERG) potassium channel (Q12809 whole entry, looked up): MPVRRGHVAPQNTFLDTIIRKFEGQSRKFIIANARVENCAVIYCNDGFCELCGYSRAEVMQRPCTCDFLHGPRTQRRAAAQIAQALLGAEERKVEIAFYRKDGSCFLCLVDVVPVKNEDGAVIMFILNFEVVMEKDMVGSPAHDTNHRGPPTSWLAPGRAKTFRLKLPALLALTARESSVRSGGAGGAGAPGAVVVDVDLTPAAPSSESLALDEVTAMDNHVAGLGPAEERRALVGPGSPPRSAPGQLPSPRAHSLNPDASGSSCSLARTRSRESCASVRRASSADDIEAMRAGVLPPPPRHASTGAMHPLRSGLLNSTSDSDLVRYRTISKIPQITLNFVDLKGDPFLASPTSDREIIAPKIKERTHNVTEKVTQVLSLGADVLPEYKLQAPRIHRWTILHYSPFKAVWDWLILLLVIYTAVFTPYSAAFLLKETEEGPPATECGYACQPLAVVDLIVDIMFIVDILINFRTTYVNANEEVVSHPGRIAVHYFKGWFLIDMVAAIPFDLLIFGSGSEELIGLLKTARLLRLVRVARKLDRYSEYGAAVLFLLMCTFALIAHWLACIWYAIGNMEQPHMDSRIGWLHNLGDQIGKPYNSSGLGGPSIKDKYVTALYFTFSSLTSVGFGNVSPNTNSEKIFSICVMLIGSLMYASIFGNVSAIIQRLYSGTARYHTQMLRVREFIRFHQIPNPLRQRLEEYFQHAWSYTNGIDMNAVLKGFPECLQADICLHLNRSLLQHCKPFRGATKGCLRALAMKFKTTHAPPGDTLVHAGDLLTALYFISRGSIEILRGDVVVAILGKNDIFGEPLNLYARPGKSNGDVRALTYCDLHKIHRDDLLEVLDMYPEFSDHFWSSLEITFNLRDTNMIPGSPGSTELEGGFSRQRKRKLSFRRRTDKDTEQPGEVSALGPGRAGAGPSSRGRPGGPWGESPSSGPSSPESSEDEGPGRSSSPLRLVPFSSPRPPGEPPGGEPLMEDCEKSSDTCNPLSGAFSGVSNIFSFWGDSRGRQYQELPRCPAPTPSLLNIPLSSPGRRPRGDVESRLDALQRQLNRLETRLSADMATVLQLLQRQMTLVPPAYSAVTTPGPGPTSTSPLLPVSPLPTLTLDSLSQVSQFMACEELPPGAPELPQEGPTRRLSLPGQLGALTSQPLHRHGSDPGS

| Structure (SMILES) | hERG current change (%, negative = inhibition) at 1uM [%] |
| --- | --- |
| CCCC(=O)Nc1c2c(nn1-c1cccc(C)c1C)CS(=O)(=O)C2 | 4.62 |
| O=C(CN1CCN(C(=O)c2ccccc2)CC1)Nc1ncc(Br)cc1Br | -84.9 |
| O=C(OCc1cnc(Cl)s1)c1cccc(Cl)c1 | -5.8 |
| Cc1cc(C)cc(NC(=S)NC2CC3CCCC(C2)N3C2CCCC2)c1 (centres unmarked) | -52.3 |
| CCOC(=O)c1cnc2c(C)cccc2c1NCc1ccco1 | -45.3 |
| CCOC(=O)C1CCN(c2c(N3CCCC(C(=O)OCC)C3)c(=O)c2=O)CC1 (centres unmarked) | 8.36 |
| O=C(c1ccco1)N1CCN(C(=S)NCc2ccc(F)cc2)CC1 | -3.27 |
| Cc1nnc(SCc2ccc(C(=O)c3ccc(Cl)cc3)o2)n1-c1ccccc1 | -14.1 |
| O=[N+]([O-])c1ccc(N2CCN(S(=O)(=O)c3ccccc3)CC2)c2cccnc12 | -75.6 |
| CCCC(C(=O)NC(C)(C)CC)N(CC1CCCO1)C(=O)CNS(=O)(=O)c1ccc(F)cc1 (centres unmarked) | -12.1 |
| Cc1cc(C(C)(C)C)ccc1OCCOCCN1CCCC1 | -0.816 |
| CCOC(=O)N1CCC(NCCNC(=O)c2cccs2)CC1 | 5.13 |
| COc1ccc(C(=O)N2CCN(C(C)=O)CC2)cc1S(=O)(=O)N1CCOCC1 | 14.4 |
| Cc1cccc(NS(=O)(=O)c2cccc(C(=O)NCC3(N4CCCCC4)CCCCC3)c2)c1 | -45.1 |
| CN(CC(=O)Nc1ccccc1Cl)C(=O)COC(=O)c1nc(Cl)c(Cl)c(Cl)c1Cl | 9.88 |
| COc1cc(OC)cc(-c2nnc(Nc3nc4c(F)cccc4s3)o2)c1 | 6.96 |
| O=C(N/C(=C\c1cccc([N+](=O)[O-])c1)C(=O)N1CCOCC1)c1ccc([N+](=O)[O-])cc1 | -2.31 |
| Cc1nnc(SCC(=O)Nc2sc3c(c2C(N)=O)CCC(C)C3)[nH]c1=O (centres unmarked) | 10.6 |
| Cc1sc2ncn(CC(=O)NCCCC(=O)N3CCC4(CC3)OCCO4)c(=O)c2c1C | 10.7 |

| Structure (SMILES) | hERG current change (%, negative = inhibition) at 1uM [%] |
| --- | --- |
| COc1ccc2occ(C(=O)c3coc4ccc(O)c(CN(C)C)c34)c2c1.Cl | -29.5 |
| CCCn1c(=O)c(C(=O)c2ccccc2)nc2ccccc21 | -0.484 |
| COc1ccccc1N1CCN(C(=O)c2cc(=O)c3cc(C)ccc3o2)CC1 | -8.99 |
| CCCOc1ccc(C2c3c(oc4cc(C)c(C)cc4c3=O)C(=O)N2CCCN2CCOCC2)cc1 (centres unmarked) | 7.1 |
| CC[n+]1c(/C=C/Nc2ccccc2)sc2ccccc21.[I-] | -62.8 |
| CCC(NC(=O)Cc1c(C)c2ccc(OC)c(C)c2oc1=O)C(=O)NC(Cc1ccc(Cl)cc1)C(=O)O (centres unmarked) | 0.501 |
| CCCn1c(=N)c(C(=O)NC2CCCC2)cc2c(=O)n3cccc(C)c3nc21 | -84.1 |
| O=C1NC(=O)C(CCc2ccncc2)(CCc2ccncc2)C(=O)N1Cc1ccccc1 | -43.4 |
| CCOC(=O)c1ccc2c(c1)n(CCCS(=O)(=O)[O-])c(/C=C/c1ccc(Cl)cc1)[n+]2CC | -7.29 |
| O=C(CSc1cn(Cc2ccccc2)c2ccccc12)N1CCOCC1 | -4.92 |
| COC(=O)C(C)Sc1nnc(SC(C)C(=O)OC)s1 (centres unmarked) | 23 |
| CCOc1ccc(CCNC(=O)CS(=O)(=O)Cc2nc(-c3ccc(OC)cc3)oc2C)cc1 | -0.117 |
| Cl.O=C(OCCN1CCOCC1)c1ccc2c(c1)OCCO2 | 8.19 |
| Nc1ccc(OCCc2ccccc2)cc1 | 11.5 |
| CC(=O)N(c1ccccc1C)S(=O)(=O)c1ccc(Cl)cc1 | 10 |
| O=C(COc1ccc(Cl)cc1)NCc1nnc(SCC(=O)Nc2ccccc2)o1 | 1.01 |
| COc1ccc(OCCCCN2CCC(C)CC2)cc1.O=C(O)C(=O)O | 0.418 |
| CC(=O)N1CCN(C(=O)C2(NC(=O)Nc3ccccc3Cl)CCCCC2)CC1 | 14.2 |
| c1ccc2c(c1)OCCOCCOCCOCCOc1ccccc1OCCOCCOCCO2 | -11.5 |

| Structure (SMILES) | hERG current change (%, negative = inhibition) at 1uM [%] |
| --- | --- |
| COCCn1c(SCC(=O)N(C)C2CCS(=O)(=O)C2)nc2ccccc2c1=O (centres unmarked) | 4.99 |
| O=c1[nH]c2ccccc2n1C1CCN(CCCC(c2ccc(F)cc2)c2ccc(F)cc2)CC1 | -76.5 |
| CCN(C(=O)CSc1nnc(NC2CCCCC2)s1)C1CCS(=O)(=O)C1 (centres unmarked) | 2.2 |
| Cc1nc2c(C)cccn2c1/C(O)=C1\C(=O)C(=O)N(CCN(C)C)C1c1ccco1 (centres unmarked) | 11.2 |
| CCn1c(/C=C/N(C(C)=O)c2ccccc2)[n+](CC)c2ccc(Cl)cc21.[I-] | 5.77 |
| CN(C)c1ccc(-c2noc(C3CCN(S(=O)(=O)c4cccc(C(=O)O)c4)CC3)n2)cc1 | 13.6 |
| COc1ccc(CNC(=O)c2cc(COc3c(F)cccc3F)on2)cc1OC | 7.12 |
| Cc1ccc(CN2CCN(Cc3cccn3-c3ccccn3)CC2CCO)o1 (centres unmarked) | -59.5 |
| Cc1cccc(CN2CCCC(C(=O)c3ccc4c(c3)OCO4)C2)n1 (centres unmarked) | -16.8 |
| Cn1nc(C(F)(F)F)c2cc(C(=O)N3CCOCC3)sc21 | 5.87 |
| Cc1csc(NC(=O)CSc2nnc(-c3ccccn3)n2-c2ccc(C)c(C)c2)n1 | -57.4 |
| COC(=O)c1ccccc1NC(=O)CN1CCN(Cc2ccccc2)CC1 | -69.6 |
| CCOc1ccc(CN2CCN(CC3=Cc4cccc(OC)c4OC3)CC2CCO)cc1 (centres unmarked) | -71.4 |
| COC(=O)CN1C(=O)Nc2ccc(Br)cc2C1c1ccccc1Cl (centres unmarked) | -8.8 |
| CCn1ccnc1CNC(=O)CC1C(=O)NCCN1Cc1ccc(F)cc1Cl (centres unmarked) | 13.5 |
| CCn1c(/C(C#N)=N/O)nc2ccccc21 | 6.1 |
| Cc1ccccc1NC(=O)C1CCN(c2cc(-c3ccccc3)nc3ncnn23)CC1 | 5.72 |
| COc1ccc(C(=O)NC2CCN(Cc3c(F)cccc3Cl)CC2)cc1OC | 10.1 |
